Assay results as given in the supplement of paper PMC12340641.

Tests used:
[1] = biological target: IKZF1 (dCK*-IKZF1 fusion in HEK293FT) (UniProt Q13422); experiment: inhibition of IKZF1 HTRF signal (DMSO = 0%, pomalidomide 10 uM = 100%); higher = lower IKZF1 protein level; settings: compound concentration: 5 uM, overnight (~20 h)
Method in brief: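 After overnight treatment at 37 °C with 5 μM compound in single wells, HEK293FT cells (2000/well, 384-well) stably expressing an IKZF1 fusion were lysed for 30 min at room temperature. A commercial HTRF total-IKZF1 antibody kit was incubated with the lysate overnight, and the time-resolved FRET ratio at 665/620 nm was corrected for background. Data are given as percent inhibition of IKZF1 signal relative, on each plate, to vehicle and a reference degrader, set at 0% and 100% respectively.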

[2] = tested on: HEK293FT dCK*-only; experiment: relative growth in counter assay (no AraC = 100%, AraC + DMSO = 0%); higher = more growth rescue independent of IKZF1; settings: compound concentration: 5 uM; AraC concentration: 0.3 uM; overnight pretreatment + 4 days AraC
Method in brief: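 Counter assay in HEK293FT cells expressing dCK* alone (300/well, 384-well). Cells received 5 μM compound 2 h after seeding, then after overnight at 37 °C a nucleoside suicide substrate at 0.3 μM plus medium for 4 days. On day 5, Hoechst 33342-stained nuclei were counted by imaging. Relative growth was normalised per plate to wells without suicide substrate (100%) and substrate plus vehicle (0%).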

[3] = tested on: HEK293FT dCK*-IKZF1; experiment: relative growth recovery (pomalidomide 10 uM = 100%, DMSO = 0%); higher = more growth rescue (IKZF1 fusion degradation); settings: compound concentration: 5 uM; AraC concentration: 0.3 uM; overnight pretreatment + 4 days AraC
Method in brief: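 HEK293FT cells stably expressing a dCK*-IKZF1 fusion (300/well, 384-well) received 5 μM compound 2 h after seeding. After overnight at 37 °C they received a nucleoside suicide substrate at 0.3 μM plus medium for 4 days. On day 5, Hoechst 33342-stained nuclei were counted by whole-well imaging. Growth recovery was normalised per plate to a reference degrader (100%) and vehicle (0%); values are means of duplicates run on different days.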

IKZF1 (dCK*-IKZF1 fusion in HEK293FT), sequence (Q13422 whole entry, looked up, the tested form may be a part): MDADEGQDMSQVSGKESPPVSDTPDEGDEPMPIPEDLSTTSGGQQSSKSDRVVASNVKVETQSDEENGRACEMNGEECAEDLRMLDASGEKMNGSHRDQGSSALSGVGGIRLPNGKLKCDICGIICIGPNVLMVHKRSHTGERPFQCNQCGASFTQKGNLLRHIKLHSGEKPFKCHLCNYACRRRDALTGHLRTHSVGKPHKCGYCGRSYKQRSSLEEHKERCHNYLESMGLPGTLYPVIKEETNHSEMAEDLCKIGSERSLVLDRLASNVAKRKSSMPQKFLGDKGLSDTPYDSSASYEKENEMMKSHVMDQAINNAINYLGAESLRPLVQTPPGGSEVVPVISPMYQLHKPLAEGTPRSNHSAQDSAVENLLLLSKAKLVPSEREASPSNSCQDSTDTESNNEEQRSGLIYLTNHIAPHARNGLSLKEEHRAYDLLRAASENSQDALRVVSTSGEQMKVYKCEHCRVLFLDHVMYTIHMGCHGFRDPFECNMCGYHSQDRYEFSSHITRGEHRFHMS

Compound | inhibition of IKZF1 HTRF signal [1] [%] | relative growth in counter assay [2] [%] | relative growth recovery [3] [%]
Clc1ccc(C(OCCN2CCCCC2)c2ccccc2)cc1 (configuration not stated) | -26.4 | -4.94 | -0.525
COc1cc([C@@H]2c3cc4c(cc3[C@H](O)[C@H]3COC(=O)C23)OCO4)cc(OC)c1OC (some centres not stated) [Podofilox] | 49.2 | -34 | -12.1
O=C(CCCN1CCC2(CC1)C(=O)NCN2c1ccccc1)c1ccc(F)cc1 [spiperone] | -3.55 | -1.41 | -0.995
Cc1cc(O)c2c(=O)c3c(O)cc(O)c4c5c(O)cc(O)c6c(=O)c7c(O)cc(C)c8c1c2c(c34)c(c78)c65 [Hypericin] | 13.4 | -9.3 | -3.8
OC1=[C@]([C@]2=C(O)C(C(C=O)=C(O)C(O)=C3C(C)C)=C3C=C2C)C(C)=CC4=C1C(C=O)=C(O)C(O)=C4C(C)C [gossypol] | -16.2 | -34.8 | -11.7
CN(C)C(=S)SSC(=S)N(C)C | -13.8 | -35.1 | -12.7
CCO[C@H]1O[C@@H]2O[C@@]3(C)CC[C@H]4[C@H](C)CC[C@@H]([C@H]1C)[C@@]24OO3 [Artemotil] | 21.4 | -27.3 | -5.64
C[C@@]12C(=O)OC(=O)[C@]1(C)[C@H]1CC[C@@H]2O1 [cantharidin] | 15.8 | 3.7 | -4.16
CCCCC1(C2CCCC2)Cc2cc(OCCCC(=O)O)c(Cl)c(Cl)c2C1=O (configuration not stated) | -38.8 | 2.86 | 0.8
COC(=O)[C@@]12OC[C@]34[C@H]([C@@H](O)[C@@H]1O)[C@@]1(C)CC(=O)C(O)=C(C)[C@@H]1C[C@H]3OC(=O)[C@H](OC(=O)/C=C(\C)C(C)C)[C@@H]24 [Bruceantin] | 43.7 | -34.9 | -12.3
c1ccc2c(c1)Nc1ccccc1S2 | -13.2 | -0.21 | 0.68
O=c1[nH]c2ccccc2n1C1CCN(CCCC(c2ccc(F)cc2)c2ccc(F)cc2)CC1 [Pimozide] | -27.8 | -9.38 | -1.04
c1ccc2c(c1)Sc1ccccc1N2CC1CN2CCC1CC2 (configuration not stated) [levomequitazine] | 10.6 | -5.25 | 0.35
O=[N+]([O-])c1cc(O)c(O)c([N+](=O)[O-])c1 | -33.8 | 2.01 | 0.23
CC(C)C[C@H](NC(=O)[C@@H](O)[C@H](N)Cc1ccccc1)C(=O)NCCOCCOCCOCC(=O)O[C@H]1CC[C@H]2[C@@H]3CC[C@H]4CC(=O)CC[C@]4(C)[C@H]3CC[C@]12C.O=C(O)C(F)(F)F [PROTAC AR Degrader-4 (TFA)] | 16.9 | 12.3 | 8.26
CC(=O)OC[C@]12CCC(C)=C[C@H]1O[C@@H]1[C@H](O)[C@@H](OC(C)=O)[C@@]2(C)[C@@]12CO2 [Diacetoxyscirpenol] | 93.3 | -34.2 | -12.7
Oc1cc(Cl)ccc1Oc1ccc(Cl)cc1Cl | -23.1 | -4.14 | -0.94
CCCCCCC[n+]1ccc(-c2cc[n+](CCCCCCC)cc2)cc1 | -27.9 | -12.3 | -3.88
CO[C@@]12C(=COC(N)=O)c3c(O)c(N)c(C)c(O)c3N1C[C@@H]1N[C@@H]12 [Mitomycin C] | 15.8 | -25.9 | -6.43
C=C(C)CN1CC[C@]23c4c5ccc(O)c4O[C@H]2c2[nH]c4ccccc4c2C[C@@]3(O)C1C5 | -30.3 | -7.54 | -3.3
O=C1/C(=C/c2ccccc2)C[C@@]2(O)C3Cc4ccc(O)c5c4[C@@]2(CCN3CC2CC2)[C@H]1O5 | 27.9 | -34.5 | -12.6
Clc1ccc(N2CCN(Cc3c[nH]c4ncccc34)CC2)cc1 | -41.5 | 6.88 | 2.15
O=c1[nH]c2ccccc2n1C1CCN(CCCC(c2ccc(F)cc2)c2ccc(F)cc2)CC1 | -18.9 | 3.23 | 5.47
CO[C@H]1C[C@H](O[C@H]2CC[C@@]3(C)[C@H](CC[C@@H]4[C@@H]3CC[C@]3(C)[C@@H](C5=CC(=O)OC5)[C@@H](OC(C)=O)C[C@]43O)C2)O[C@@H](C)[C@@H]1O [Oleandrin] | 45.9 | -35 | -12.7
COC[C@H]1OC(=O)c2coc3c2[C@@]1(C)C1=C(C3=O)[C@@H]2CCC(=O)[C@@]2(C)C[C@H]1OC(C)=O [Wortmannin] | 1.66 | 0.96 | 1.92
O=[N+]([O-])c1ccc(Cl)c([N+](=O)[O-])c1 [2,4-dinitrochlorobenzene] | 7.2 | -34.1 | -12.8
Oc1c(I)cc(I)cc1I | 11 | 4.58 | 2.79
COc1ccc(C[C@H]2NC[C@H](O)[C@H]2OC(C)=O)cc1 [anisomycin] | 63.3 | -34.7 | -12.5
C(=C\c1ccccc1)/CN1CCN(CCOC(c2ccccc2)c2ccccc2)CC1 | -32.9 | -4.14 | 0.86
